Whole data set: some 3,700 sequences, median “z-score” near 4, cut for the highest 2% near 8.4. The sample holds the highest values, similar sequences and a random draw of the others, so the mix is not that of the screen.
Legend:
[1] = target: PU.1 (IVT) (UniProt P17947 1-270); assay: protein-binding microarray (PBM); 20 mM HEPES pH 7.9, 100 mM NaCl, 1 mM DTT, 0.2 mg/mL BSA, 0.02% Triton X-100, 2% milk, 0.4 mg/mL salmon testes DNA; 1 h; temperature not stated; high values mean tight binding; settings: dsDNA, one strand shown
In short: (§1)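 Untagged full-length PU.1 was produced by coupled human in vitro transcription/translation and incubated for 1 h on custom double-stranded DNA microarrays in HEPES pH 7.9 containing 100 mM NaCl, 2% milk and salmon testes DNA. Each array carried 20-bp genomic sites and single-nucleotide variants, with 10 probes per site (5 per orientation). Bound protein was detected with anti-PU.1 followed by a fluorescent secondary antibody. Binding values are z-scores calculated from scanned fluorescence after linear-regression normalisation.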

[2] = target: PU.1 (IVT) (UniProt P17947 1-270); assay: as above; settings: dsDNA, one strand shown; remark: listed apart in the source
In short: as §1

Sequence | binding signal [1] | binding signal [2]
GCCTAGCACGAAAAGAGGAAGTCTTGCATGTGCTAGGTCTTGATTCGCTTGACGCTGCTG | 8.22 z-score | –
GCCTAGCACGAAAAAAGGAAGTAGTATAAGTGCTAGGTCTTGATTCGCTTGACGCTGCTG | 6.96 z-score | –
GCCTAGCACGAAAAGAGGAAATGGGGAGTGTGCTAGGTCTTGATTCGCTTGACGCTGCTG | – | 5.14 z-score
GCCTAGCACGAAAAGAGGAAGTTGGACATGTGCTAGGTCTTGATTCGCTTGACGCTGCTG | 8.75 z-score | –
GCCTAGCACGAAAAGAGGAAGAGTCTTAGGTGCTAGGTCTTGATTCGCTTGACGCTGCTG | – | 5 z-score
GCCTAGCACGAAAAGAGGAAGTTGGGGAAGTGCTAGGTCTTGATTCGCTTGACGCTGCTG | 8.94 z-score | –
GCCTAGCACGAAAAGAGGAAGTAGGATAAGTGCTAGGTCTTGATTCGCTTGACGCTGCTG | 8.46 z-score | –
GCCTAGCACGAAAAGGGGAAGTTGGGTTGGTGCTAGGTCTTGATTCGCTTGACGCTGCTG | 8.21 z-score | –
GCCTAGCACAAAAAAAGGAAGTGAAAGTAGTGCTAGGTCTTGATTCGCTTGACGCTGCTG | 6.78 z-score | –
GCCTAGCACGGTGGGAGGAAGTGATCGGTGTGCTAGGTCTTGATTCGCTTGACGCTGCTG | – | 3.72 z-score
GCCTAGCACGAAAAGGGGAAGTGAGGGATGTGCTAGGTCTTGATTCGCTTGACGCTGCTG | 7.81 z-score | –
GCCTAGCACGAAAAAAGGAAGTTGCACAGGTGCTAGGTCTTGATTCGCTTGACGCTGCTG | 6.42 z-score | –
GCCTAGCACTGGGAGGAGAAGTGAAACCTGTGCTAGGTCTTGATTCGCTTGACGCTGCTG | 1.37 z-score | –
GCCTAGCACTGAAAGAGGAATTGCAACCAGTGCTAGGTCTTGATTCGCTTGACGCTGCTG | 2.04 z-score | –
GCCTAGCACGAAAAGAGGAAGTTAAAGAAGTGCTAGGTCTTGATTCGCTTGACGCTGCTG | 8.52 z-score | –
GCCTAGCACGAAAAGAGGAAGTCTGAAAAGTGCTAGGTCTTGATTCGCTTGACGCTGCTG | 7.48 z-score | –
GCCTAGCACGAAAAGAGGAAGTGAAGTTAGTGCTAGGTCTTGATTCGCTTGACGCTGCTG | 8.28 z-score | –
GCCTAGCACAGTTGGAGGAAGTGGCACTTGTGCTAGGTCTTGATTCGCTTGACGCTGCTG | 2.78 z-score | –
GCCTAGCACGAAAACAGGAAGTGGGGATGGTGCTAGGTCTTGATTCGCTTGACGCTGCTG | 7.43 z-score | –
GCCTAGCACCAAAAGAGGAACTGCTGCTGGTGCTAGGTCTTGATTCGCTTGACGCTGCTG | 6.83 z-score | –
GCCTAGCACCAAAAGAGGAAGTTGGCAAAGTGCTAGGTCTTGATTCGCTTGACGCTGCTG | 8.72 z-score | –
GCCTAGCACCAAAAGAGGAAGTGGCATATGTGCTAGGTCTTGATTCGCTTGACGCTGCTG | 8.01 z-score | –
GCCTAGCACCAAAGAAGGAAGTGAAACTGGTGCTAGGTCTTGATTCGCTTGACGCTGCTG | 4.74 z-score | –
GCCTAGCACCAAAAGAGGAAGTCAGAGAGGTGCTAGGTCTTGATTCGCTTGACGCTGCTG | 7.94 z-score | –
GCCTAGCACCAAAAGAGGAAGTGGTATCAGTGCTAGGTCTTGATTCGCTTGACGCTGCTG | 8.24 z-score | –

Sequence | binding signal [1] | binding signal [2]
GCCTAGCACCAAAAGAGGAAGTCAAGCTGGTGCTAGGTCTTGATTCGCTTGACGCTGCTG | 7.88 z-score | –
GCCTAGCACCAAAAGAGGAAGTGGTGAAAGTGCTAGGTCTTGATTCGCTTGACGCTGCTG | 8.4 z-score | –
GCCTAGCACCAAAAGAGGAAGTGAAGCTGGTGCTAGGTCTTGATTCGCTTGACGCTGCTG | 8.37 z-score | –
GCCTAGCACTGAGAGAGGAAGTAACTTAAGTGCTAGGTCTTGATTCGCTTGACGCTGCTG | – | 5.44 z-score
GCCTAGCACCTGCCAGGGAAGTGAAATCAGTGCTAGGTCTTGATTCGCTTGACGCTGCTG | 1.1 z-score | –
GCCTAGCACGAGAAGAGGAAGTGAGATCTGTGCTAGGTCTTGATTCGCTTGACGCTGCTG | 6.45 z-score | –
GCCTAGCACAAAAAGAGGAAGAGGGGACAGTGCTAGGTCTTGATTCGCTTGACGCTGCTG | 5.23 z-score | –
GCCTAGCACAAAGTGGGGAAGTGACAAAAGTGCTAGGTCTTGATTCGCTTGACGCTGCTG | – | 3.36 z-score
GCCTAGCACAAAAAGGGGAAGTGACATAAGTGCTAGGTCTTGATTCGCTTGACGCTGCTG | 8.47 z-score | –
GCCTAGCACAAAAAAGGGAAGTGATTTAAGTGCTAGGTCTTGATTCGCTTGACGCTGCTG | 8.59 z-score | –
GCCTAGCACAAAAAAGGGAAGTGCCATAAGTGCTAGGTCTTGATTCGCTTGACGCTGCTG | 7.55 z-score | –
GCCTAGCACAAAAAAGGGAAGTGACATACGTGCTAGGTCTTGATTCGCTTGACGCTGCTG | 7.76 z-score | –
GCCTAGCACAAAAAAGGGAAGTGAAAATAGTGCTAGGTCTTGATTCGCTTGACGCTGCTG | 7.69 z-score | –
GCCTAGCACGAAAAGAGGAACCGTATGGTGTGCTAGGTCTTGATTCGCTTGACGCTGCTG | 5.79 z-score | –
GCCTAGCACTAAAAGAGGAAGTAGCCAAAGTGCTAGGTCTTGATTCGCTTGACGCTGCTG | 8.23 z-score | –
GCCTAGCACTAAAAGAGGAAGAGGAAGAAGTGCTAGGTCTTGATTCGCTTGACGCTGCTG | – | 5.75 z-score
GCCTAGCACTAAAAGAGGAAGTGCATTCAGTGCTAGGTCTTGATTCGCTTGACGCTGCTG | 8.5 z-score | –
GCCTAGCACTAAAAGAGGAAGTGACCTCAGTGCTAGGTCTTGATTCGCTTGACGCTGCTG | 7.82 z-score | –
GCCTAGCACTAAAAGAGGAAGTGCAACCAGTGCTAGGTCTTGATTCGCTTGACGCTGCTG | 8.29 z-score | –
GCCTAGCACTAAAAGAGGAAGTAGGAATAGTGCTAGGTCTTGATTCGCTTGACGCTGCTG | 8.36 z-score | –
GCCTAGCACAGCAGGAGGAAGTGGGTGGAGTGCTAGGTCTTGATTCGCTTGACGCTGCTG | – | 3.97 z-score
GCCTAGCACAAAAAAAGGAAATGAAATTAGTGCTAGGTCTTGATTCGCTTGACGCTGCTG | 3.65 z-score | –
GCCTAGCACCAAAAGAGGAAGAGTCTGACGTGCTAGGTCTTGATTCGCTTGACGCTGCTG | 4.26 z-score | –
GCCTAGCACACAAAAAGGAACTGTTCCCCGTGCTAGGTCTTGATTCGCTTGACGCTGCTG | 2.27 z-score | –

From article PMC6451091, “NextPBM: a platform to study cell-specific transcription factor binding and cooperativity”
